From PubChem BioAssay AID727 (The Scripps Research Institute Molecular Screening Center, 2007)
Among all 97,000 compounds or so, about 810 (0.84%) were called active. Shown is part of a subset that was picked to be rich in actives. Unmarked numbers belong to inactive results. Cut-off read from the data, not from the text of the source: active = inhibition above about 19%; inactive = the rest.

Molecular target: Focal adhesion kinase 1 (Homo sapiens) (UniProt Q05397)
Assay: FAK kinase inhibitors, primary screen, biochemical (AID 727);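 note: 0% = DMSO and 100% = reference compound high control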
Conditions: biochemical FAK kinase activity assay; active compounds read high;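 tested at 7 µM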

Sequence of Focal adhesion kinase 1 (Homo sapiens) (Q05397 whole entry, looked up): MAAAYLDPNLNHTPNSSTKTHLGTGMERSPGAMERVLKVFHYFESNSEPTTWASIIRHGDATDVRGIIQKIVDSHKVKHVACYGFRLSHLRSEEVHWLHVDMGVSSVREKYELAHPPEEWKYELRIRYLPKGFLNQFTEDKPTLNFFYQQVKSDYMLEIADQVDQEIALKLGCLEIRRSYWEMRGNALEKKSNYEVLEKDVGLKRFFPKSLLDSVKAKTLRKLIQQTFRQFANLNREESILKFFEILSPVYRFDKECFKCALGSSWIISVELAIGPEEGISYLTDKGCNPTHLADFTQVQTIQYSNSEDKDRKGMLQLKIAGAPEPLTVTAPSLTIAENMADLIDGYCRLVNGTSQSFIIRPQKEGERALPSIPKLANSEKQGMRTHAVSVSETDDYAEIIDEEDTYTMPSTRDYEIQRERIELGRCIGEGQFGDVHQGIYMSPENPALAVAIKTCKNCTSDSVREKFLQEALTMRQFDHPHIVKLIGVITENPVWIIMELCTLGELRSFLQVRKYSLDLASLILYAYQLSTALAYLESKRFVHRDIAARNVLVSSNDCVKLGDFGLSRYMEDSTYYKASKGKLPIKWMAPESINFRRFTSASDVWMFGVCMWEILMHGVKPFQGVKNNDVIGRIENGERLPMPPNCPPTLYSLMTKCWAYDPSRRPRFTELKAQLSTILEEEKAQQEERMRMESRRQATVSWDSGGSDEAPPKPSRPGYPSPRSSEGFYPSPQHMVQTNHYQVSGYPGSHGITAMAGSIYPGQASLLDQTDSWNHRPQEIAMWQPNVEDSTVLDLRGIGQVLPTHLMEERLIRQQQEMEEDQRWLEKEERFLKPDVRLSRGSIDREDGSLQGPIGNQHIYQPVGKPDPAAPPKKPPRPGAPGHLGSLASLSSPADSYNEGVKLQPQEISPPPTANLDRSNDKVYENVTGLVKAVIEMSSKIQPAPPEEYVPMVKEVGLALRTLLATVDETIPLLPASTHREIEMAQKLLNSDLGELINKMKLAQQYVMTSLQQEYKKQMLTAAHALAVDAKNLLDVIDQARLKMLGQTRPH

Row | Structure (SMILES) | inhibition
1 | CCc1nnc(NC(=O)c2nc3nccc(C)n3n2)s1 | -3.17%
2 | O=C(Cc1ncc(C(F)(F)F)cc1Cl)Nc1cccc(Br)c1 | -7.54%
3 | COc1ccc(CCn2c(=N)c(C(=O)NCc3ccco3)cc3c(=O)n4cccc(C)c4nc32)cc1 | 1.33%
4 | CCOC(=O)C1=C(CN2CCc3ccccc32)NC(=O)NC1c1cc(C)ccc1C (stereo unspecified) | 4.94%
5 | Cc1nn(-c2ccccc2)c(Cl)c1C(=O)Nc1ccccc1 | 1.43%
6 | CCCCOc1ccc(N(CC(=O)NCC2CCCO2)C(=O)CCC(=O)Nc2cc(C)ccn2)cc1 (stereo unspecified) | -1.73%
7 | CCCc1ccc(OCc2ccc(C(=O)N/N=C/c3cccc([N+](=O)[O-])c3)o2)c(OC)c1 | 1.02%
8 | COc1cc(N=Cc2c(O)[nH]c3ccccc23)cc(OC)c1OC | 73.4% (active)
9 | O=C1C2N=NN(CC(=O)N3N=C(c4cccc5ccccc45)CC3c3ccccc3)C2C(=O)N1c1ccccc1 (stereo unspecified) | 1.07%
10 | CCN(CC)c1nc(-c2ccccc2)cc(C(F)(F)F)c1C#N | 4.59%
11 | O=C(/C=C/c1ccco1)Nc1ccc(Oc2ccccc2)cc1 | 0.45%
12 | COc1ccc(CN(Cc2ccco2)S(=O)(=O)c2ccc(S(=O)(=O)N3CCCC3)cc2)cc1 | -0.01%
13 | CCc1ccc2nc3sc(C(=O)Nc4nnc(CC)s4)c(N)c3cc2c1 | 33.3% (active)
14 | O=C(Nc1ccc(Cl)cc1)OCc1cc(-c2ccccc2)on1 | -6.39%
15 | O=C(c1ccccn1)c1ncc(C(F)(F)F)cc1Cl | -4.84%
16 | Cc1ccc(S(=O)(=O)/N=C(/Nc2ccccn2)c2ccc(Cl)cc2)cc1 | -9%
17 | CCc1ccc(CNC(=O)C2CC(=O)N(CCc3ccc(C)cc3)C2)cc1 (stereo unspecified) | -1.09%
18 | Cn1c(SCC(=O)C(C)(C)C)nnc1-c1ccccn1 | -1.08%
19 | O=C1C(=O)N(c2ccccc2)c2ccccc21 | -1.97%
20 | CCCOc1ccc(NC(=O)C2CCCNC2=O)cc1 (stereo unspecified) | 40.2% (active)
21 | Cc1cc(=O)oc(C)c1C(=O)N1CCCCC1 | -3.95%

Row | Structure (SMILES) | inhibition
22 | C=CCn1c(=O)c2ccccc2n2c(SCC(=O)N3CCCc4ccccc43)nnc12 | 5.22%
23 | CCC(=O)Nc1ccc2c(c1)nc(CCN1CCN(C)CC1)n2C | -1.8%
24 | Cc1[nH]n(-c2ccc([N+](=O)[O-])cc2)c(=O)c1C=NCCN1CCN(C(=O)c2ccccc2F)CC1 | 6.47%
25 | Cc1ccccc1OC(=O)Cn1c(C(F)(F)F)nc2ccccc21 | -3.25%
26 | Cc1cccc(NC(=O)Cn2cc(C(=O)c3ccco3)c3ccccc32)c1 | -4.82%
27 | Cn1c2ccccc2n2c(=O)c(=O)n(CC(=O)c3ccc(F)cc3)nc12 | -3.16%
28 | OC(CN=c1sc2ccccc2n1CC(O)COc1ccccc1)COc1ccccc1 (stereo unspecified) | 0.61%
29 | COc1ccc(OCCCC(=O)Oc2ccc(OC)cc2)cc1 | 0.13%
30 | COC(=O)/C(=C\Nc1ccccc1)NC(=O)c1ccc(Cl)cc1Cl | 0.67%
31 | Cc1nc2ccccc2c(-c2ccccc2)c1C(=O)c1ccccc1 | 0.7%
32 | C=CCn1c(SCc2c(C(=O)OC)sc(N)c2C(=O)OC)nnc1-c1ccc(Cl)cc1 | 1.31%
33 | Cc1ccc(C(=O)N/C(=C/c2ccco2)C(=O)NCCc2c[nH]c3ccccc23)cc1C | 4.25%
34 | CCN1CCN(C(=O)C2(NC(=O)Nc3cccc(F)c3)CCCCC2)CC1 | -0.58%
35 | Cc1nn(C)cc1CNC(=O)Nc1ccc(Cl)cc1 | 0.55%
36 | Cc1ccccc1-n1c(C)cc(/C=N/NC(=O)c2ccc(CN3CCOCC3)cc2)c1C | 5.57%
37 | CCn1c(SC)nc(O)c(C(c2ccc(OC)c(O)c2)c2c(O)nc(SC)n(CC)c2=O)c1=O | -2.86%
38 | COCCOC(=O)c1sc(=S)n(CCOC)c1N | 0.4%
39 | OCCN(Cc1ccccc1)Cc1ccc(Cl)cc1 | 1.29%
40 | COc1ccc(-c2oc3ncn(Cc4ccco4)c(=N)c3c2-c2ccc(OC)cc2)cc1 | 3.43%
41 | COc1ccc(C2(CNC(=O)C(c3ccccc3)c3ccccc3)CCOCC2)cc1OC | 1.78%
42 | CCc1ccccc1NC(=O)CSc1nnc([C@@H](NC(=O)OC(C)(C)C)C(C)CC)o1 (stereo partly specified) | 25.9% (active)

Row | Structure (SMILES) | inhibition
43 | CC(=NCc1ccc2c(c1)OCO2)C1=C(O)c2ccccc2C1=O | 6.12%
44 | Cc1cccc(NC(=O)C(C)N2C(=O)C3C4CC(C(Br)C4Br)C3C2=O)c1 (stereo unspecified) | 3.39%
45 | NC(=O)c1ncc(C(F)(F)F)cc1Oc1ccc(F)cc1 | 1.7%
46 | O=[N+]([O-])c1cccc(-c2nnc3c4ccccc4c4ccccc4n23)c1 | 17.7%
47 | CN(CCO)Cc1csc2ccc(Br)cc12 | -0.2%
48 | Cc1cc(NC(=O)c2cnn3cccnc23)n(-c2ccccc2)n1 | 20.4% (active)
49 | Cc1cccc(N2CCN(C(=O)CN(C)S(=O)(=O)c3ccc4c(c3)CCC(=O)N4)CC2)c1C | 4.5%
50 | COC(=O)c1ccccc1NC(=O)CSc1nnnn1C | -1.15%
51 | Cc1cccc(Nc2ccccc2C(=O)NCc2ccco2)c1C | -0.25%
52 | Cc1ccc(S(=O)(=O)N(CC(=O)N/N=C/c2ccc(F)cc2)c2cccc3cccnc23)cc1 | 3.64%
53 | O=C(O)CCC(=O)NCc1ccc(C(=O)O)cc1 | -0.4%
54 | Nc1nc(SCc2ccccc2Cl)n[nH]1 | 1.47%
55 | COC(=O)c1ccc(NC(=O)C23CC4CC(C2)CC(n2cnc(Cl)n2)(C4)C3)cc1 | 2.71%
56 | Cc1nonc1NC(=O)c1ccccc1Br | -1.88%
57 | COc1ccc(C2C=C(c3ccc(Br)cc3)Nc3nc(NS(C)(=O)=O)nn32)cc1 (stereo unspecified) | -9.88%
58 | CNC(=O)c1csc(-c2ccccc2)n1 | -0.71%
59 | CCn1c(SCC(=O)Nc2nc(C)cs2)nnc1C(C)NC(=O)c1ccccc1 (stereo unspecified) | -0.18%
60 | CC(C)N1C(=S)SC(C)(C)C1n1oc(=O)n(-c2ccc(Cl)c(Cl)c2)c1=O (stereo unspecified) | 1%
61 | CN(C)CCNC(=O)Nc1cccc(Cl)c1Cl | -0.62%
